Bioassay records deposited in PubChem BioAssay by National Center for Advancing Translational Sciences (NCATS).
The list is not random: actives were taken first. Their share in the collection is about 2.4%.
Epigenetic derep = Quantitative High-Throughput Screen for Regulators of Epigenetic Control; murine LDR cells, GFP reporter derepression, 30 h; Potency, µM (highest dose often 53.9 µM), inactives show at the highest dose GFP activation, most hits filed as activators; actives 0.2% (n = 280,000); AID 1865, 2009; also: % of control where 0% means no effect; nearly all actives have a fitted effect of over 60% in size
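Reporter derepression read as number of fluorescent GFP-positive objects, 20-120 um in size, counted by laser-scanning cytometer. Mouse LDR line with an epigenetically silenced CMV-GFP locus; compound incubation 30 h, 37 C.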
Nrf2 inh = Nrf2 qHTS screen for inhibitors; A549 ARE-Fluc reporter, luciferase luminescence, 18-24 h; AID 504444, 2011; actives 2.1% (n = 360,000); Potency, µM (top dose mostly 46 µM), without a hit: top-dose activity change, negative = inhibition, actives largely listed as inhibitors; also: % is scaled to controls: 0 for no effect and ±100 for the full control effect; nearly all actives have a fitted effect of over 60% in size
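A549 ARE_Fluc cells, 5000/well, 5% FBS OPTI-MEM; compounds in dose-response, 18-24 h at 37 °C/5% CO2; CellTiter-Fluor viability read (Ex 405/Em 525), then BugLite luciferase luminescence = Nrf2 activity.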
PINK1 expr mod = A Quantitative High throughput Screen to Identify Chemical Modulators of PINK1 Expression. actives 0.2% (n = 410,000). PINK1 immunofluorescence, high-content cytometry, 24 h. Potency, µM (highest dose often 76.6 µM), for inactives: at the top dose activation (PINK1 increase), usual class: activators; active = well fitted activation curve with a large enough effect; inconclusive = small, poorly fitted or top-dose-only effect; cell line not stated here; also: % of control where 0% means no effect; nearly all actives have a fitted effect of over 65% in size
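Measures PINK1 amount and localization on or inside mitochondria by immunofluorescence. Stable cells get compounds at 5 concentrations for 24 hours before fixation and staining; CCCP controls included.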
Nrf2 activator = qHTS of Nrf2 Activators; Potency, µM (highest dose often 46.1 µM), for inactives: top-dose activation, actives largely listed as activators; AREc32 ARE-luciferase reporter (MCF7-derived line), luminescence, 24 h; actives 0.31% (n = 410,000); also: % of control where 0% means no effect; nearly all actives have a fitted effect of over 65% in size
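For detection, Steady-Glo was added and plates sat 30 min at RT; before that, AREc32_Fluc cells grown overnight in OPTI-MEM/5% FBS had been treated with 23 nL compound for 24 hr at 37 deg C.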
A549 tox = Nrf2 qHTS screen for inhibitors: counterscreen for cytotoxicity. actives 0.16% (n = 390,000). A549 ARE-Fluc cells, CellTiter-Fluor viability, 18-24 h. Potency, µM (titrated, usually from 46 µM), inactives show top-dose activity change, negative = cytotoxicity, hits mostly inhibitors; also: % is scaled to controls: 0 for no effect and ±100 for the full control effect
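A549 ARE_Fluc cells in 5% FBS OPTI-MEM were exposed to compounds in concentration-response for 18-24 h at 37 deg C. Viability was read by CellTiter-Fluor fluorescence (Ex 405/Em 525) after 30 min, before the luciferase read.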
Active calls of the source: *; ? = inconclusive; . = not tested or not shown; [ ] = another dose, or the depositor's remark. Unless noted, calls follow the shape of the dose curve; as a rule, active = well fitted curve in the direction sought with a large enough effect; inconclusive = small, poorly fitted or top-dose-only effect, or another doubt; inactive = no such curve, though single readings can be large; an effect the other way counts as inactive or inconclusive. Potency is read from the fitted curve at half-maximal effect.

SMILES	Epigenetic derep	Nrf2 inh	PINK1 expr mod	Nrf2 activator	A549 tox
Cc1cccc(C)c1NC(=S)NCCSc1ccc(Cl)cc1	0%	26µM*	7%	0%	?
COC(=O)c1ccc(CNC(=O)c2coc3ccccc3c2=O)cc1	0%	-2%	0%	0%	-7%
C=CC1CN2CCC1C[C@H]2C(O)c1ccnc2ccc(OC)cc12 (some centres not stated)	0%	.	.	.	.
CCCCNC(=O)COC(=O)c1ccc(C)c(NC(=O)c2ccco2)c1	0%	7%	-2%	3%	6%
CCCSC1=N/C(=C\C=C\c2ccco2)C(=O)S1	-1%	6%	?	10µM*	-4%
CCCN1C(=O)c2ccccc2NC1c1ccc(OC)c(COc2cccc(C)c2C)c1 (configuration not stated)	.	26µM*	0%	.	-8%
CC(C)CCOc1ccc(Cn2c(=O)oc3ccccc32)cc1	-6%	9%	-1%	0%	2%
Cc1cccc(-n2c(SCC(=O)N3CC(=O)Nc4ccccc43)nc3ccccc3c2=O)c1C	-1%	23µM*	3%	-1%	-29%
O=C(Nc1nc(-c2ccccn2)cs1)c1ccccc1-n1cnnn1	5%	5.8µM*	1%	-1%	-19%
O=S(=O)(c1cccc(O)c1)N1CCN(S(=O)(=O)c2c(F)cccc2F)CC1	.	3%	.	.	-1%
O=C(/C=C/c1ccccc1)NC(NC(=S)Nc1ccc(Cl)cc1Cl)C(Cl)(Cl)Cl (configuration not stated)	0%	21µM*	10µM*	5%	?
O=S(=O)(c1ccc2c(c1)OCCO2)N1CCN(S(=O)(=O)c2c(F)cccc2F)CC1	.	0%	.	.	?
O=[N+]([O-])c1cccc(S(=O)(=O)Nc2nc3ccccc3nc2Nc2cccc(S(=O)(=O)N3CCCCC3)c2)c1	-1%	?	?	19%	?
O=[N+]([O-])c1ccc(Oc2ccc(S(=O)(=O)Nc3ccccc3)cc2)cc1	0%	18µM*	25%	3%	-2%
Cc1cc(/C=N/NC(N)=S)c(O)c(/C=N/NC(N)=S)c1	1%	2%	45µM*	0%	2%
O=C(Oc1ccc(N2C(=O)CCC2=O)cc1)c1ccccc1Cl	-1%	?	-2%	-2%	-5%
C(=C\c1ccc2ccccc2n1)/c1cccnc1	.	.	1%	.	.
Cc1ccc(NC(=O)N2CCC(CN3CCCC3)CC2)c(C)c1	-1%	5%	1%	0%	6%
COc1cc(C2C(=O)N(C3CCCCC3)CC(=O)N2Cc2ccc(C)cc2)ccc1OC(C)C (configuration not stated)	?	.	2%	-1%	-6%
Cc1ccc(OCCN2CCN(C(=O)CCC(=O)Nc3nnc(CC(C)C)s3)CC2)cc1	-4%	10µM*	0%	2%	-11%
Cc1ccc(NS(=O)(=O)c2cc3c(cc2C)OCC(=O)N3)cc1C	.	-14%	.	.	3%
COc1cc(NC(=O)c2cc3c(C)nc4ccccc4c3o2)cc(OC)c1OC	0%	-21%	6%	3%	3%
COc1ccc2c(c1)CCc1c(C(=O)Nc3c(C)nn(Cc4c(Cl)cccc4Cl)c3C)noc1-2	-3%	2%	-2%	0%	6%
COc1cccc2cc(C(=O)OCC(=O)N3CC(C)OC(C)C3)c(=O)oc12 (configuration not stated)	.	-6%	-2%	16µM*	-3%
CCC(=O)N1CCN(c2cc(N3CCCC3)c(F)cc2[N+](=O)[O-])CC1	.	-25%	-1%	2%	2%
SMILES	Epigenetic derep	Nrf2 inh	PINK1 expr mod	Nrf2 activator	A549 tox
Cc1cccc(NC(=O)Cn2cc(C(=O)c3ccco3)c3ccccc32)c1C	?	21µM*	1%	4%	-22%
Cn1c(=O)oc2cc(S(=O)(=O)Nc3cccc(F)c3)ccc21	-1%	6%	1%	0%	6%
Cc1ccc2cc3cc(C(=O)N4CCN(c5ccccc5)CC4)oc3nc2c1	1%	.	0%	2%	?
COc1ccc(C(=O)O)c(O)c1OC	6%	.	-1%	.	.
O=C1CC(C(=O)Nc2ccccc2)S/C(=N\N=C\c2ccco2)N1 (configuration not stated)	-1%	3%	0%	?	-9%
Cc1cccc(N2CCN(C(=O)CS(=O)(=O)Cc3nc(-c4ccccc4F)oc3C)CC2C)c1 (configuration not stated)	-1%	16µM*	-1%	0%	-9%
Oc1ccc(CNCc2ccccc2F)c2cccnc12	.	1.3µM*	.	.	-11%
CCN(CC)c1ccc(/C=C(/C#N)C(=O)NCc2ccccc2)o1	?	28%	32µM*	4%	-13%
CC(=O)N1CCN(c2cc(N3CCc4ccccc4C3)c(F)cc2[N+](=O)[O-])CC1	0%	23µM*	-5%[38.3 µM]	4%	?
CC1CCCN(C(=O)c2ccc3c(=O)n(C4CCCC4)c(=S)[nH]c3c2)C1 (configuration not stated)	-2%	?	6%	0%	-8%
O=C(/C=C\c1cccs1)c1c(O)ccc2ccc(=O)oc12	5%	1%	-1%	11µM*	-1%
O=C(Nc1ccc(N2CCN(C(=O)c3ccco3)CC2)cc1)c1ccc(Br)cc1	.	16µM*	7%	0%	-11%
CCN(CC)c1ccc2cc(-c3nnc(-c4ccncc4)o3)c(=O)oc2c1	0.56µM*	8%	?	3%	4%
COc1cccc(CN2CCC3(CCC(CNC(=O)c4ccccc4)O3)CC2)c1 (configuration not stated)	.	.	1%	.	.
CN1/C(=C\C(=O)CSc2nnc(N)s2)C(C)(C)c2ccccc21	0%	-6%	0%	0%	-10%
Cc1c(CCC(=O)O)c(=O)oc2cc3occ(C(C)(C)C)c3cc12	-2%	18µM*	-3%	4%	-1%
Cc1ccc(C2C(=O)N(C3CCCCCC3)CC(=O)N2CCC2=CCCCC2)cc1 (configuration not stated)	4%	.	?	1%	2%
C/C(=N\OCC(=O)Nc1ccccc1Br)c1cccs1	-4%	11%	0%	22µM*	19%
CCC(Sc1nc(C)cc(=O)[nH]1)C(=O)Nc1sc2c(c1C#N)CCCC2 (configuration not stated)	0%	0%	.	2%	1%
COc1ccccc1CNC(=O)c1cnc2c(-c3ccccc3)c(C)nn2c1C	0%	-24%	2%	-1%	-3%
